Measured values as given in ChEMBL document CHEMBL1961873, “Compounds: GSK PKIS; Assays: Nanosyn kinase panel” (2012).

Assays:
[1] = biological target: High affinity nerve growth factor receptor (Homo sapiens) (UniProt P04629); settings: at 1 µM;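 note: each value is the mean percent inhibition of TRKA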
[2] = biological target: BDNF/NT-3 growth factors receptor (Homo sapiens) (UniProt Q16620); settings: at 0.1 µM
[3] = biological target: BDNF/NT-3 growth factors receptor (Homo sapiens) (UniProt Q16620); settings: at 1 µM
[4] = biological target: NT-3 growth factor receptor (Homo sapiens) (UniProt Q16288); settings: at 0.1 µM
[5] = biological target: NT-3 growth factor receptor (Homo sapiens) (UniProt Q16288); settings: at 1 µM
[6] = biological target: T1, Tyrosine-protein kinase TXK (Homo sapiens) (UniProt P42681); settings: at 0.1 µM
T1 sequence (whole entry): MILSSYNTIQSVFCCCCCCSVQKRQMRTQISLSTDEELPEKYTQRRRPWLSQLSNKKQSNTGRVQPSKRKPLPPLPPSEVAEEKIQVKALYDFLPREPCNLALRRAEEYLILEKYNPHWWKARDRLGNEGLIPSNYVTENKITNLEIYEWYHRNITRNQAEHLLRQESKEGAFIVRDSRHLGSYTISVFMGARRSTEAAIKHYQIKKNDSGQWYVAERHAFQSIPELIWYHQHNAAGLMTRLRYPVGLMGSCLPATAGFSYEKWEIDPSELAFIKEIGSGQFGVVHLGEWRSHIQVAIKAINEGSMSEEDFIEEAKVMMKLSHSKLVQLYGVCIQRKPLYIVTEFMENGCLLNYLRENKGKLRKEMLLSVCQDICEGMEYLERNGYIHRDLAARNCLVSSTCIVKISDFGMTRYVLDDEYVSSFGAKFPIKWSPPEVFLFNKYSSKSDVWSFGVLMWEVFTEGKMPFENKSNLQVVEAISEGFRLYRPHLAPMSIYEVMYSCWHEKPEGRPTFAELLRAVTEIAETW

[7] = biological target: T1, Tyrosine-protein kinase TXK (Homo sapiens); settings: at 1 µM
[8] = biological target: Non-receptor tyrosine-protein kinase TYK2 (Homo sapiens) (UniProt P29597); settings: at 0.1 µM;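 note: each value is a mean of the inhibition readings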
Non-receptor tyrosine-protein kinase TYK2 (Homo sapiens), sequence (P29597 whole entry): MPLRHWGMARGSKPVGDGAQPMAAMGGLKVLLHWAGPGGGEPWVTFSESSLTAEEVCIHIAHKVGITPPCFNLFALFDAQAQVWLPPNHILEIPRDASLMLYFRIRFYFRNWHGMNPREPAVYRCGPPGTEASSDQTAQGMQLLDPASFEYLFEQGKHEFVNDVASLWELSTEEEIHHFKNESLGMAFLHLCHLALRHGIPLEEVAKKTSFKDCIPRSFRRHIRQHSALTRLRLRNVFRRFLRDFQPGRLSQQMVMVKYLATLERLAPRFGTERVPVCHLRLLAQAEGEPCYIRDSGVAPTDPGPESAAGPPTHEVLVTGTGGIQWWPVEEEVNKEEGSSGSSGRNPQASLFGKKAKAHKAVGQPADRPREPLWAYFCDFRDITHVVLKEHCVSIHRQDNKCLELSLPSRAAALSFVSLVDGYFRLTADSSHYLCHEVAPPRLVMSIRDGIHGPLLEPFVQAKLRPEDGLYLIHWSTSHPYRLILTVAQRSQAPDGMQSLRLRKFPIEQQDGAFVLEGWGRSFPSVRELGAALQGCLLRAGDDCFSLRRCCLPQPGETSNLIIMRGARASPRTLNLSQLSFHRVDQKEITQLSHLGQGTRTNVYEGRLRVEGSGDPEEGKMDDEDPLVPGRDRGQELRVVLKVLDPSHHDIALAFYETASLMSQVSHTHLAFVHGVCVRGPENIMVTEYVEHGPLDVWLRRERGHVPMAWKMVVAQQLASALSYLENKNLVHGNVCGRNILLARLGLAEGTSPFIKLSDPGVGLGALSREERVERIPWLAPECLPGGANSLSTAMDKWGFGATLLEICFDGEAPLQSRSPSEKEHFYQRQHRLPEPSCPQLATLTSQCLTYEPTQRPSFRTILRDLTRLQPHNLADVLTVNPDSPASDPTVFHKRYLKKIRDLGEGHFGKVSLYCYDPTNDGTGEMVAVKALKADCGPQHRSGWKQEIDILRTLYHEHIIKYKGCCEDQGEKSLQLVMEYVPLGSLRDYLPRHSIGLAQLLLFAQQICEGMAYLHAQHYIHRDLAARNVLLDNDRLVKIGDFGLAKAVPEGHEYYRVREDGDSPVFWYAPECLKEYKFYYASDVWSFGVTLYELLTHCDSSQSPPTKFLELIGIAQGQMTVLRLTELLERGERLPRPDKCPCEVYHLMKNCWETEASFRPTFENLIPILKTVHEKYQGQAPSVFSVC

[9] = biological target: T2, Dual specificity protein kinase TTK (Homo sapiens) (UniProt P33981); settings: at 1 µM;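 note: reported figures are mean TTK inhibition at 1 µM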
T2 sequence (whole entry): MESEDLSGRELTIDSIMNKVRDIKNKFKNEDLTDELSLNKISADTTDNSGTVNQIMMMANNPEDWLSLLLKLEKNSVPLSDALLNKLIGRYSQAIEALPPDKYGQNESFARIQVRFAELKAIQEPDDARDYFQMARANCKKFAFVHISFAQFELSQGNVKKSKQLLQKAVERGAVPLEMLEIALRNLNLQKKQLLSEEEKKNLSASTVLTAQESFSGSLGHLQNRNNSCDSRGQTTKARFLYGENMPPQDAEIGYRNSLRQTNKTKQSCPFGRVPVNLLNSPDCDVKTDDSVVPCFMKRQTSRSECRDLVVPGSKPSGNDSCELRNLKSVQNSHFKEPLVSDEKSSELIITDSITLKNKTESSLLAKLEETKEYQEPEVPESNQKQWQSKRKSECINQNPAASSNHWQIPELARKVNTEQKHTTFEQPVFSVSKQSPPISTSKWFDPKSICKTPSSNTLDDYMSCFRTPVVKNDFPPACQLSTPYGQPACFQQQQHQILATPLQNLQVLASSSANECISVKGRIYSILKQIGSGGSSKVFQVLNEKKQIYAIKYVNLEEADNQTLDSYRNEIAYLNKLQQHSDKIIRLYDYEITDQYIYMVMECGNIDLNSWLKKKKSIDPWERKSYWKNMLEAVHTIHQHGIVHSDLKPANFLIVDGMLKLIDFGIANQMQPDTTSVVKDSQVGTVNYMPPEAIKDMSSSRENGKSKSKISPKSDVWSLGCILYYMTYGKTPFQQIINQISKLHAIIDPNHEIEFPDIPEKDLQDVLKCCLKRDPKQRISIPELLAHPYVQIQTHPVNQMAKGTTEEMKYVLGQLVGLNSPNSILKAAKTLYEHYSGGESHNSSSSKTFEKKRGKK

[10] = biological target: T3, Aurora kinase A (Homo sapiens) (UniProt O14965); settings: at 0.1 µM
T3 sequence (whole entry): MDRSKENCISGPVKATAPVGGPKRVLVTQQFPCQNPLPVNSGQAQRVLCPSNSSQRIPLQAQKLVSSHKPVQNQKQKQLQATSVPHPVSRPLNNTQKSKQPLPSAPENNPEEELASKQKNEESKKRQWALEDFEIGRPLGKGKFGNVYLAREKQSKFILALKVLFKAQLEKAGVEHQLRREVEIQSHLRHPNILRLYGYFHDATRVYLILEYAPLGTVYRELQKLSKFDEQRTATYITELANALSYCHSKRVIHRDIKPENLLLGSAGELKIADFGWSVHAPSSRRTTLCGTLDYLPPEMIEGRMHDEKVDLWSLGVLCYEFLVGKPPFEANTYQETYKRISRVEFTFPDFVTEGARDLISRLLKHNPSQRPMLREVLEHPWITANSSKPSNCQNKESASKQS

[11] = biological target: T3, Aurora kinase A (Homo sapiens); settings: at 1 µM
[12] = biological target: Aurora kinase B (Homo sapiens) (UniProt Q96GD4); settings: at 0.1 µM
Aurora kinase B (Homo sapiens), sequence (Q96GD4 whole entry): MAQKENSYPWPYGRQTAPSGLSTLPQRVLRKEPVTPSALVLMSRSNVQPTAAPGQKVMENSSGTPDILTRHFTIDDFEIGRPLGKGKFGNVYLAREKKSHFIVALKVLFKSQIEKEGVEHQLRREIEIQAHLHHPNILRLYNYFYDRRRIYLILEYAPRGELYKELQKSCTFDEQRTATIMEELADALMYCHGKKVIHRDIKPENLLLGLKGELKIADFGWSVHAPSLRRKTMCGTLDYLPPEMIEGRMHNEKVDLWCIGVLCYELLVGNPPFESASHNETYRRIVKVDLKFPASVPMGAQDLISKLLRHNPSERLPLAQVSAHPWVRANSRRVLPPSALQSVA

[13] = biological target: Aurora kinase B (Homo sapiens) (UniProt Q96GD4); settings: at 1 µM
[14] = biological target: T4, Aurora kinase C (Homo sapiens) (UniProt Q9UQB9); settings: at 0.1 µM
T4 sequence (whole entry): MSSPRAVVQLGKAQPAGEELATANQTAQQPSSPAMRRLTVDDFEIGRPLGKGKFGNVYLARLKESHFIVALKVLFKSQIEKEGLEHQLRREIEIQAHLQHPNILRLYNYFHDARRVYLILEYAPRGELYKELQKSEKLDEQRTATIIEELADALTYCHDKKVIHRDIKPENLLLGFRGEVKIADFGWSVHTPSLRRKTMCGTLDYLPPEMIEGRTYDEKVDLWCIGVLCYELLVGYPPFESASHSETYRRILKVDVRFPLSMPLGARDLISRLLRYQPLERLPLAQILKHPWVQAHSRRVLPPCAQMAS

[15] = biological target: T4, Aurora kinase C (Homo sapiens); settings: at 1 µM
[16] = biological target: Serine/threonine-protein kinase 10 (Homo sapiens) (UniProt O94804); settings: at 0.1 µM
Serine/threonine-protein kinase 10 (Homo sapiens), sequence (O94804 whole entry, looked up): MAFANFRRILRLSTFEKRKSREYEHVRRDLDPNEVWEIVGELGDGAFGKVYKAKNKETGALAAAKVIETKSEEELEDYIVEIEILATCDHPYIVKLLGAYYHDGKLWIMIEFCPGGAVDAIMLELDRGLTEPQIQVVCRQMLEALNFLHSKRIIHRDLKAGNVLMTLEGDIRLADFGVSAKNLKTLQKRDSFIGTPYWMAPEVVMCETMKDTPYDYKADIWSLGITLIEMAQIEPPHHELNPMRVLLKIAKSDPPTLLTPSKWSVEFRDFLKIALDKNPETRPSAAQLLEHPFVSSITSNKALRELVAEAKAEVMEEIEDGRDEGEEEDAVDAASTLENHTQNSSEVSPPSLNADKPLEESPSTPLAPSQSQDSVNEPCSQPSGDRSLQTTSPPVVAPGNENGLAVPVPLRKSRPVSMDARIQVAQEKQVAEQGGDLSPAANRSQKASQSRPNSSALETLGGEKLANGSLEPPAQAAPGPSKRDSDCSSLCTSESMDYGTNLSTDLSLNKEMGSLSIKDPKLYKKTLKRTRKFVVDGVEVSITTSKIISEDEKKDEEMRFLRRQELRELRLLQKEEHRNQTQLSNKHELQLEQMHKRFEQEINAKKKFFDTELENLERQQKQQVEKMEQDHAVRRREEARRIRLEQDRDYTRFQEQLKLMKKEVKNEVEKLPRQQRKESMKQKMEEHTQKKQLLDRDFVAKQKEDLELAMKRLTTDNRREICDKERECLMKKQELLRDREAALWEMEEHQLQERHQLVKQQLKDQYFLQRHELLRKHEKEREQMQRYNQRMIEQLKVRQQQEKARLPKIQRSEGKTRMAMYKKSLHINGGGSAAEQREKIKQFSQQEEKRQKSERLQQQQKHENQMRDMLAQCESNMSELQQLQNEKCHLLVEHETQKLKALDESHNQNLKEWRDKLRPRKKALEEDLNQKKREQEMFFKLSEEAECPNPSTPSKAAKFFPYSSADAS

[17] = biological target: Serine/threonine-protein kinase 10 (Homo sapiens) (UniProt O94804); settings: at 1 µM
[18] = biological target: T5, Mitogen-activated protein kinase kinase kinase kinase 2 (Homo sapiens) (UniProt Q12851); settings: at 0.1 µM
T5 sequence (whole entry): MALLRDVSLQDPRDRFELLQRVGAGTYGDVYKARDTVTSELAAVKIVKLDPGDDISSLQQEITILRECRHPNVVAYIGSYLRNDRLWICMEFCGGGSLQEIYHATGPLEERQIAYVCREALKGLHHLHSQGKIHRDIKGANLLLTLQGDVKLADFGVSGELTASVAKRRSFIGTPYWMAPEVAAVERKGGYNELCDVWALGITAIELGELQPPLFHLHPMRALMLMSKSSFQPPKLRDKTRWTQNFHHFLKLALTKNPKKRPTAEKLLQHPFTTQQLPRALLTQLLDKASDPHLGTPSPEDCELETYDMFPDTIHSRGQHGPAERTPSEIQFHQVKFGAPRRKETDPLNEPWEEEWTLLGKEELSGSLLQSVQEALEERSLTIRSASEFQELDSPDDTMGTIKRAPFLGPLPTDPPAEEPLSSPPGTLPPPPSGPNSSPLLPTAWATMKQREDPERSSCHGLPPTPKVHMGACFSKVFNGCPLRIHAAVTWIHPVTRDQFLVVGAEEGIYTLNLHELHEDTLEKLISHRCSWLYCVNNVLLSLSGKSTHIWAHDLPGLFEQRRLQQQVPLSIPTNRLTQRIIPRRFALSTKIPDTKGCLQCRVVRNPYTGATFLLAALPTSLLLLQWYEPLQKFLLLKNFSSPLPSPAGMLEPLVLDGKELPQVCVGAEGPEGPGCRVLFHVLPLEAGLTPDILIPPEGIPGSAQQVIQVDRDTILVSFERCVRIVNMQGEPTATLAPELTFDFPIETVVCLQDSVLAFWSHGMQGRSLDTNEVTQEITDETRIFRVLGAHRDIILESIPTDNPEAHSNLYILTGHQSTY

[19] = biological target: T5, Mitogen-activated protein kinase kinase kinase kinase 2 (Homo sapiens); settings: at 1 µM
[20] = biological target: Mitogen-activated protein kinase kinase kinase kinase 4 (Homo sapiens) (UniProt O95819); settings: at 0.1 µM
Mitogen-activated protein kinase kinase kinase kinase 4 (Homo sapiens), sequence (O95819 2-1239 limits assumed): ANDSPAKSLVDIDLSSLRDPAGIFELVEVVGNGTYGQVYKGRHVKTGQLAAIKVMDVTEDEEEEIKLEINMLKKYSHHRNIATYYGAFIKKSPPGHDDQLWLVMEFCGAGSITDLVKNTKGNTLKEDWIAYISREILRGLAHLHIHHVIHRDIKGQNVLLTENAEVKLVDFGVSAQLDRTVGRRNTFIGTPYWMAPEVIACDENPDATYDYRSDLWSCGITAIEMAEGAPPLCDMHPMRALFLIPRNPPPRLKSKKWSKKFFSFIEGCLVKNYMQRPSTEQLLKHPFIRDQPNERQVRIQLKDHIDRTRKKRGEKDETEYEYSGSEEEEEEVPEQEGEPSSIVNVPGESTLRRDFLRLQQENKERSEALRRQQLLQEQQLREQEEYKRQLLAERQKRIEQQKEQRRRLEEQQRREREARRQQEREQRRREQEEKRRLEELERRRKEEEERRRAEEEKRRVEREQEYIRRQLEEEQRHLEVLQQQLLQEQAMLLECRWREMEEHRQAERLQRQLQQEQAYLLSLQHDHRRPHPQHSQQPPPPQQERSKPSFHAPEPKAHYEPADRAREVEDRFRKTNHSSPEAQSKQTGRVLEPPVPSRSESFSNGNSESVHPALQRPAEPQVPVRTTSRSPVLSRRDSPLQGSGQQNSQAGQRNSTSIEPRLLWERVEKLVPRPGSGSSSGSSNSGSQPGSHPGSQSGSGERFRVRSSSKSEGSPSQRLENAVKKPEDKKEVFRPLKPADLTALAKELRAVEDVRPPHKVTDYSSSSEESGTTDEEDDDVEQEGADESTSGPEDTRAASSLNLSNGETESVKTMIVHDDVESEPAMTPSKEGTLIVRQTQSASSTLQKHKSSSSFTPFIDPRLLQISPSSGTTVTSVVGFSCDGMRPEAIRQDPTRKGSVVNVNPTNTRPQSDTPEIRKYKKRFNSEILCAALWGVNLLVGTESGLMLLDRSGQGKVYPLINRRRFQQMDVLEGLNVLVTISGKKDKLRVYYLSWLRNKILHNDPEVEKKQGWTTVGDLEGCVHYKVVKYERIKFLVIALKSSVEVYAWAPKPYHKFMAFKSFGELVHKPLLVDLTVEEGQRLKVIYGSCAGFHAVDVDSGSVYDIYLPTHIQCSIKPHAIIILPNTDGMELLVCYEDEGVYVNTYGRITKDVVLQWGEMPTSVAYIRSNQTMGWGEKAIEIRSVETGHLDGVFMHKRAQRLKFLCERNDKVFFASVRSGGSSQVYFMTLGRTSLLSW

High affinity nerve growth factor receptor (Homo sapiens), sequence (P04629 33-796 limits assumed): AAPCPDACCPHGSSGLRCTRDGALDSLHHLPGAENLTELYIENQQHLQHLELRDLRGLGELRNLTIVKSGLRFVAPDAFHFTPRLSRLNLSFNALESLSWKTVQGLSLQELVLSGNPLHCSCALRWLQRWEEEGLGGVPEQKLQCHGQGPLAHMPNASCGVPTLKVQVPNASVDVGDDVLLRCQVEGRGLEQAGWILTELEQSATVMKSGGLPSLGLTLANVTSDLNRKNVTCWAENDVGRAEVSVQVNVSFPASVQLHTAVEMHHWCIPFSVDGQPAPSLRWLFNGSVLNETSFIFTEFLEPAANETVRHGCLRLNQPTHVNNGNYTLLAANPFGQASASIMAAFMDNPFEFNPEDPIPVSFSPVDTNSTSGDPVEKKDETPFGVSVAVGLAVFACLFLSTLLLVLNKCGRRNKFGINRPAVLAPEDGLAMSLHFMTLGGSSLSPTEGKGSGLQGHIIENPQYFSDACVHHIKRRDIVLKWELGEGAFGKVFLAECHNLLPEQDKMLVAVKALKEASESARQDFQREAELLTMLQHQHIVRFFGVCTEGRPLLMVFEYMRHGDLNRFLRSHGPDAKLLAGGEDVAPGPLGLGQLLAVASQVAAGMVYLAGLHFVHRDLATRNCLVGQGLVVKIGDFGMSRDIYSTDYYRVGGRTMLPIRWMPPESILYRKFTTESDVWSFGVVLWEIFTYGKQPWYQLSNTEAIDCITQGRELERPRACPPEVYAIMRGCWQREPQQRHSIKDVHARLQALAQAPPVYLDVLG

Row | SMILES | inhibition [1] | inhibition [2] | inhibition [3] | inhibition [4] | inhibition [5] | inhibition [6] | inhibition [7] | inhibition [8] | inhibition [9] | inhibition [10] | inhibition [11] | inhibition [12] | inhibition [13] | inhibition [14] | inhibition [15] | inhibition [16] | inhibition [17] | inhibition [18] | inhibition [19] | inhibition [20]
1 | COc1cc(Nc2ncc(-c3ccccc3)o2)cc(OC)c1 | 19.7% | 8.32% | 35.2% | 6.57% | 30.5% | -1% | 8.54% | -5.97% | 11.9% | 5.61% | 30.3% | 5% | 19.7% | 3.27% | 29.6% | 8.54% | 12.9% | 0.95% | 7.2% | 7.08%
2 | N#Cc1cccc(Nc2ncc(-c3ccccc3)o2)c1 | 12.6% | 3.16% | 26.5% | 4.53% | 25.1% | 1.62% | 3.17% | -5.06% | 8.8% | 1.03% | 11.6% | 4.81% | 1.97% | 1.44% | 5.62% | 2.27% | 3.84% | 0.79% | 2.94% | 4.93%
3 | CCOc1ccc2c(-c3ccnc(Nc4cc(OC)cc(C(F)(F)F)c4)n3)cnn2n1 | 3.16% | -1.33% | 3.13% | -1.23% | 4.94% | 0.98% | 3.69% | -2.65% | 8.93% | 0.65% | 13% | 2.18% | 8.92% | 1.08% | 4.09% | -0.06% | 3.44% | 0.08% | 2.69% | 1.85%
4 | c1ccc(-c2n[nH]cc2-c2ccnc(-c3ccc(OCCn4ccnc4)cc3)c2)nc1 | 3.78% | 0.64% | 4.04% | 0.02% | 4.91% | 0.7% | 4.37% | 1.04% | 10.7% | 1.14% | 11.1% | 1.69% | 15.1% | 1.04% | 7.73% | 2.54% | 4.01% | 3.67% | 7.08% | 42.6%
5 | NC(=O)c1ccc2c(-c3ccnc(NCCCO)n3)c(-c3ccc(F)cc3)nn2c1 | 2.24% | 3.11% | 2.83% | 3.99% | 2.98% | 9.73% | 38.4% | -3.98% | 12.1% | 1.36% | 3.29% | 2.54% | 0.26% | 0.74% | 6.84% | 5.04% | 12.3% | 1.47% | 7.29% | 9.85%
6 | O=C(O[C@H]1CN[C@H](C#Cc2cc3ncnc(Nc4ccc(OCc5cccc(F)c5)c(Cl)c4)c3s2)C1)N1CCOCC1 | 0.52% | 3.03% | 5.79% | 2.99% | 7.73% | 1.89% | 1.16% | -6.96% | 13% | 1.79% | 7.57% | 3.72% | 9.81% | 1.9% | 5.83% | 9.8% | 19% | 1.53% | 0.84% | 5.04%
7 | O=C(O[C@H]1CN[C@H](C#Cc2cc3ncnc(Nc4ccc5c(cnn5Cc5ccccc5)c4)c3s2)C1)N1CCOCC1 | 2.5% | -1.64% | -0.38% | -0.59% | 1.3% | 0.8% | 2.69% | 1.26% | 6.25% | 1.41% | 3.44% | 0.76% | 11.1% | 2.11% | 27.6% | 0.93% | 7.07% | 0.52% | 2.14% | -0.91%
8 | CCn1c(-c2nonc2N)nc2cncc(C(=O)NCCNC)c21 | 3.09% | 3.03% | 5.31% | 3.96% | 3.4% | -1.02% | 1.12% | -3.39% | 10.5% | 3.09% | 5.14% | 2.77% | 1.83% | 0.6% | 5.56% | 11.8% | 18% | 0.67% | 3.62% | 4.46%
9 | FC(F)(F)CNc1nccc(-c2cnn3ncccc23)n1 | 2.2% | 0.64% | -0.08% | 0.73% | 0.22% | -0.11% | 1.8% | -4.86% | 8.83% | 2.68% | 1.83% | 1.65% | 4.22% | 0.63% | 2.77% | 2.56% | 6.33% | -0.83% | 1.5% | 1.9%
10 | NS(=O)(=O)c1cccc(N/C=C2\C(=O)Nc3ccccc32)c1 | 16.2% | 6.02% | 32.9% | 6.86% | 32.3% | 4.29% | 6.83% | -2.94% | 21.3% | 7.85% | 47.6% | 6.68% | 40.5% | 7.7% | 76.7% | 4.31% | 9.72% | 4.14% | 28.9% | 23.3%
11 | COc1cccc(Nc2nccc(-c3cnn4ncccc34)n2)c1 | 17.4% | 6.68% | 34.1% | 7.22% | 37.6% | 2.32% | 15.5% | -4.06% | 22.8% | 11.9% | 86.4% | 26.7% | 72.3% | 33.2% | 97.3% | 4.01% | 17.4% | 17.1% | 60.1% | 14.8%
12 | N#Cc1ccc2c(-c3ccnc(NC4CC4)n3)c(-c3ccc(F)cc3)nn2c1 | -2.02% | 0.12% | 0.68% | -1.35% | -1.48% | 0.94% | 12.3% | 0.53% | 3.53% | 0.84% | 0.56% | 0.7% | -0.38% | 0.81% | 5.38% | 2.63% | 4.13% | 0.19% | 2.06% | 5.83%
13 | Cc1cc(O)cc(C)c1/C=C/c1cncc(C(N)=O)c1 | 1.48% | 1.71% | 0.87% | 1.25% | 0.56% | 5.98% | 27.9% | -2.57% | 2.18% | 2.32% | 11.7% | 2.21% | 7.09% | 8.73% | 1.85% | 4.97% | 20.2% | 2.32% | 8.96% | 4.83%
